# Records with an inconclusive call do not appear. Active and inactive are the calls of the source. Rule for the calls: active = hit-call score of the fitted dose curve at least 0.9, where 1 is the maximum; inconclusive = response in the unintended direction; inactive = score below 0.9.
# Assay: TOX21_PR_BLA_Followup_Agonist_viability: Viability Assessment in the Tox21 HEK293 Progesterone Receptor (PR) Agonism Beta-lactamase Follow-Up Assay (AID 2283935);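 note: signal loss means lower viability so actives are cytotoxic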
# Procedure, shortened: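 Luminescent ATP quantitation (CellTiter-Glo, 30 min, room temperature) in the same wells as the beta-lactamase read, on PR-UAS-bla HEK293T cells exposed to compound for 16 hr at 37C in 2% charcoal-stripped serum.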
row,SMILES,outcome
1,CCN(CC)CC(=O)OCC(=O)[C@@]1(O)CC[C@H]2[C@@H]3CCC4=CC(=O)CC[C@]4(C)[C@H]3[C@@H](O)C[C@@]21C,inactive
2,C/C=C1\C(=O)C[C@H]2[C@@H]3CCC4=CC(=O)CC[C@]4(C)[C@H]3CC[C@]12C,inactive
3,C[C@@H]1CC(=O)NN=C1c1ccc(NN=C(C#N)C#N)cc1,inactive
4,CC(=O)O[C@H]1CC[C@@]2(C)C(=CC[C@@H]3[C@@H]2CC[C@]2(C)C(C(C)=O)=CC[C@@H]32)C1,inactive
5,C[C@@H]1C[C@H]2[C@@H]3C[C@H](F)C4=CC(=O)C=C[C@]4(C)[C@@]3(F)[C@@H](O)C[C@]2(C)[C@@]1(O)C(=O)CO,inactive
6,C[C@@H]1C[C@H]2[C@@H]3CCC4=CC(=O)C=C[C@]4(C)[C@@]3(F)[C@@H](O)C[C@]2(C)[C@@]1(O)C(=O)COC(=O)c1ccncc1,inactive
7,CCC(=O)Oc1ccc2c(c1)CC[C@@H]1[C@@H]2CC[C@@]2(C)[C@H]1C[C@@H](OC(=O)CC)[C@@H]2OC(=O)CC,inactive
8,CC(=O)O[C@@H]1CC2C3CCc4cc(OC(=O)c5ccccc5)ccc4C3CCC2(C)[C@H]1OC(C)=O (stereo partly specified),inactive
9,Clc1ccccc1CN1CCc2sccc2C1,inactive
10,COC(=O)C1=C(C)NC(C)=C(C(=O)OC(C)C)C1c1cccc2nonc12 (stereo unspecified),inactive
11,CC(=O)OCC(=O)[C@@]1(O)[C@H](C)C[C@H]2[C@@H]3CCC4=CC(=O)C=C[C@]4(C)[C@@]3(F)[C@@H](O)C[C@@]21C,inactive
12,CC(=O)OCC(=O)[C@H]1CC[C@H]2[C@@H]3CCC4=CC(=O)CC[C@]4(C)[C@H]3CC[C@]12C,inactive
13,CCC(=O)O[C@]1(C(=O)COC)[C@@H](C)C[C@H]2[C@@H]3CCC4=CC(=O)C=C[C@]4(C)C3(F)[C@@H](O)C[C@@]21C (stereo partly specified),inactive
14,CCCC(=O)O[C@]1(C(=O)CO)CC[C@H]2[C@@H]3CCC4=CC(=O)CC[C@]4(C)[C@H]3[C@@H](O)C[C@@]21C,inactive
15,COC(=O)[C@@H]1CC2=CC(=O)CC[C@]2(C)[C@@]23O[C@@H]2C[C@@]2(C)[C@@H](CC[C@@]24CCC(=O)O4)[C@H]13,inactive
16,C/C=C(/C(=C/C)c1ccc(OC(C)=O)cc1)c1ccc(OC(C)=O)cc1,inactive
17,C/C=C1/C(=O)C[C@H]2[C@@H]3CCC4=CC(=O)CC[C@]4(C)[C@H]3CC[C@]12C,inactive
18,CC(=O)OCC(=O)[C@@]1(O)CC[C@H]2[C@@H]3CCC4=CC(=O)CC[C@]4(C)[C@H]3C(=O)C[C@@]21C,inactive
19,C[C@]12CCC(=O)C=C1CC[C@H]1[C@@H]3CC[C@](O)(C(=O)CO)[C@@]3(C)C[C@H](O)[C@@]12F,inactive
20,C[C@]12CCC(=O)C=C1CC[C@@H]1[C@@H]2[C@@H](O)C[C@@]2(C)[C@H]1CC[C@]2(O)C(=O)CO,inactive
21,CC(C)(C)C(O)/C=C/c1ccc2c(c1)OCO2 (stereo unspecified),inactive
22,CCCC(=O)OCOC(=O)C1=C(C)NC(C)=C(C(=O)OC)C1c1cccc(Cl)c1Cl (stereo unspecified),inactive

# Assay: TOX21_PR_BLA_Followup_Antagonist_viability: Viability Assessment in the Tox21 HEK293 Progesterone Receptor (PR) Antagonism Beta-lactamase Follow-Up Assay (AID 2283936);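 note: cells exposed to compound with R5020 agonist for 16 h; hits lower the luminescence signal meaning cytotoxicity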
# Procedure, shortened: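 PR-UAS-bla HEK293T cells in medium with 2% charcoal-stripped FBS were treated with compounds plus R5020 for 16 hr at 37C. After the beta-lactamase read, CellTiter-Glo was added to the same wells and luminescence read after 30 min at room temperature.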
row,SMILES,outcome
1,CCN(CC)CC(=O)OCC(=O)[C@@]1(O)CC[C@H]2[C@@H]3CCC4=CC(=O)CC[C@]4(C)[C@H]3[C@@H](O)C[C@@]21C,inactive
2,C[C@@H]1CC(=O)NN=C1c1ccc(NN=C(C#N)C#N)cc1,inactive
3,CC(=O)O[C@H]1CC[C@@]2(C)C(=CC[C@@H]3[C@@H]2CC[C@]2(C)C(C(C)=O)=CC[C@@H]32)C1,inactive
4,C[C@@H]1C[C@H]2[C@@H]3C[C@H](F)C4=CC(=O)C=C[C@]4(C)[C@@]3(F)[C@@H](O)C[C@]2(C)[C@@]1(O)C(=O)CO,inactive
5,C[C@@H]1C[C@H]2[C@@H]3CCC4=CC(=O)C=C[C@]4(C)[C@@]3(F)[C@@H](O)C[C@]2(C)[C@@]1(O)C(=O)COC(=O)c1ccncc1,inactive
6,CCC(=O)Oc1ccc2c(c1)CC[C@@H]1[C@@H]2CC[C@@]2(C)[C@H]1C[C@@H](OC(=O)CC)[C@@H]2OC(=O)CC,inactive
7,CC(=O)O[C@@H]1CC2C3CCc4cc(OC(=O)c5ccccc5)ccc4C3CCC2(C)[C@H]1OC(C)=O (stereo partly specified),inactive
8,Clc1ccccc1CN1CCc2sccc2C1,inactive
9,COC(=O)C1=C(C)NC(C)=C(C(=O)OC(C)C)C1c1cccc2nonc12 (stereo unspecified),inactive
10,CC(=O)OCC(=O)[C@@]1(O)[C@H](C)C[C@H]2[C@@H]3CCC4=CC(=O)C=C[C@]4(C)[C@@]3(F)[C@@H](O)C[C@@]21C,inactive
11,CC(=O)OCC(=O)[C@H]1CC[C@H]2[C@@H]3CCC4=CC(=O)CC[C@]4(C)[C@H]3CC[C@]12C,inactive
12,CCC(=O)O[C@]1(C(=O)COC)[C@@H](C)C[C@H]2[C@@H]3CCC4=CC(=O)C=C[C@]4(C)C3(F)[C@@H](O)C[C@@]21C (stereo partly specified),inactive
13,COC(=O)[C@@H]1CC2=CC(=O)CC[C@]2(C)[C@@]23O[C@@H]2C[C@@]2(C)[C@@H](CC[C@@]24CCC(=O)O4)[C@H]13,inactive
14,C/C=C(/C(=C/C)c1ccc(OC(C)=O)cc1)c1ccc(OC(C)=O)cc1,inactive
15,C/C=C1/C(=O)C[C@H]2[C@@H]3CCC4=CC(=O)CC[C@]4(C)[C@H]3CC[C@]12C,inactive
16,CC(=O)OCC(=O)[C@@]1(O)CC[C@H]2[C@@H]3CCC4=CC(=O)CC[C@]4(C)[C@H]3C(=O)C[C@@]21C,inactive
17,C[C@]12CCC(=O)C=C1CC[C@H]1[C@@H]3CC[C@](O)(C(=O)CO)[C@@]3(C)C[C@H](O)[C@@]12F,inactive
18,CC(C)(C)C(O)/C=C/c1ccc2c(c1)OCO2 (stereo unspecified),inactive
19,CCCC(=O)OCOC(=O)C1=C(C)NC(C)=C(C(=O)OC)C1c1cccc(Cl)c1Cl (stereo unspecified),inactive
